Laboratory results as given in PubChem BioAssay AID504339 (National Center for Advancing Translational Sciences (NCATS), 2011).
Values joined by “and” are separate entries in the source; they are usually repeats but may differ in a detail not shown here. Equal entries are not always repeated. About 17,000 (4.4%) of roughly 390,000 compounds were called active. Roughly 8% stayed inconclusive and do not appear here. The sample holds actives, similar compounds and a random draw of the others, so the mix is not that of the screen. Calls come from the whole dose curve; as a rule, active = well fitted inhibition curve with a large enough effect; inconclusive = small, poorly fitted or top-dose-only effect; inactive = no such curve, though single readings can be large or run the other way. Some structures have more than one record in an assay (separate samples or runs), and their calls can disagree.

target: Lysine-specific demethylase 4A (Homo sapiens) (UniProt O75164); test: qHTS Assay for Inhibitors of JMJD2A-Tudor Domain; conditions: AlphaScreen JMJD2A-Tudor / H3K4me3 peptide binding; series mostly up to 114 µM; activity change, negative = inhibition: at the top concentration; note: nearly all actives have a fitted effect of over 50% in size
Sequence (O75164 whole entry, looked up, the tested form may be a part): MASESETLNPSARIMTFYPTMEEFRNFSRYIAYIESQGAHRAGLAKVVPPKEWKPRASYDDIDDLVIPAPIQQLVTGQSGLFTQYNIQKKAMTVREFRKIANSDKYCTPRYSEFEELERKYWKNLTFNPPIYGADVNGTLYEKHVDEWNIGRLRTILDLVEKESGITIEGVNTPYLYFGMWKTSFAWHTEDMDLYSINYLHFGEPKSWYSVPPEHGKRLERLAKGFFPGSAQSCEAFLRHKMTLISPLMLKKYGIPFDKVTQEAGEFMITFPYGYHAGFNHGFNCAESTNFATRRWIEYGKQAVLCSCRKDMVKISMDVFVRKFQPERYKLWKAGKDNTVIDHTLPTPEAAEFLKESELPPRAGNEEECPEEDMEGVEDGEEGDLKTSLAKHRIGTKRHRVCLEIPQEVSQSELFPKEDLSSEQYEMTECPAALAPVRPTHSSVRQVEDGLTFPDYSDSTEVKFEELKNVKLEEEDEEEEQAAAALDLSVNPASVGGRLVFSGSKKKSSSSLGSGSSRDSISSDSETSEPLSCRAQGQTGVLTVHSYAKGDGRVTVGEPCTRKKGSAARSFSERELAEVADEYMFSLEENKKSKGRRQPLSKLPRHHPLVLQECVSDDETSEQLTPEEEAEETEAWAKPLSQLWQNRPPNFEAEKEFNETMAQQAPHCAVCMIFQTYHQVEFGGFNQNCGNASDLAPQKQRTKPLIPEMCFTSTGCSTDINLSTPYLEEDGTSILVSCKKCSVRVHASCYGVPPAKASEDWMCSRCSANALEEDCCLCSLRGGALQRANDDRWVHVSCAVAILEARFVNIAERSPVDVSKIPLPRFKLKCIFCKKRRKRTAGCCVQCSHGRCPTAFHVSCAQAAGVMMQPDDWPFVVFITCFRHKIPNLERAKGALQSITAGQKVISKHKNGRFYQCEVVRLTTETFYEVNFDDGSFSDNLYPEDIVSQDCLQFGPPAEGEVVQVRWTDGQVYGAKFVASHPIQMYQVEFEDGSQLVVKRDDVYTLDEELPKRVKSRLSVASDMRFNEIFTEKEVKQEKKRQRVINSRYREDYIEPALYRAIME
% is set by controls: 0 for no effect and ±100 for the full control effect; potency is the fitted concentration of half-maximal effect.

Structure (SMILES) | activity change, negative = inhibition | Potency
COc1ccccc1N1CCN(Cc2cc(OC)c3c(c2)OCO3)CC1 | -27.9% (inactive) | –
Cc1ccc(C)c(NC(=O)C2CC(=O)N(C(C)C)C2)c1 (stereo unspecified) | -10.2% [at 57.1 µM] (inactive) | –
CC(C)N1CCc2c(sc(NC(=O)Cc3ccccc3)c2C#N)C1 | -12.7% (inactive) | –
CCN(CC)CCNC(=O)Cn1ncc2c3ccccc3n(Cc3ccccc3C)c2c1=O | -29.5% (inactive) | –
COC(=O)c1cc(S(=O)(=O)N2CCN(c3cc(Cl)ccc3C)CC2)c[nH]1 | -12.8% (inactive) | –
CCN(CC)S(=O)(=O)c1ccc(C(=O)N=c2sc3cccc(OC)c3n2C)cc1 | 7.09% (inactive) | –
CSc1ccccc1-c1nnc(NC(=O)c2ccc3c(c2)OCCO3)o1 | -12% (inactive) | –
CCc1cccc(NC(=O)c2cnc(N3CCOCC3)c3ccccc23)c1 | 0% (inactive) | –
COc1cc(/C=C/C(=O)OCC(=O)N2CCOCC2)ccc1OCC#N | – | 50.1 µM (active)
CCCSc1nc2sc3c(c2c(=O)n1-c1cccc(Br)c1)CC(C)(C)OC3 | -6.23% (inactive) | –
COc1ccc(CCN=C2SCC(=O)N2Cc2ccccc2)cc1OC | -12.9% (inactive) | –
CCOC(=O)c1c(NC(=O)c2ccc(S(=O)(=O)N3CCCC(C)C3)cc2)sc2c1CCN(C(C)C)C2 (stereo unspecified) | -29.7% (inactive) | –
COc1ccc(-c2nc3sc(CCNC(=O)C(C)(C)C)c(C)n3n2)cc1 | -14% (inactive) | –
CC1Cc2cc(S(=O)(=O)CCC(=O)Nc3ccc(F)c(Cl)c3)ccc2N1C(=O)C1CC1 (stereo unspecified) | -3.45% (inactive) | –
COC(=O)C1=C(c2ccccc2)c2ccccc2S(=O)(=O)N1CC(=O)Nc1ccccc1C(F)(F)F | -24.2% (inactive) | –
Cc1ccc(CNC(=O)C2(C(F)(F)F)C/C(=C\CCO)CCCO2)o1 (stereo unspecified) | -18.6% (inactive) | –
CCOC(=O)Cc1csc(NC(=O)CSc2nc(C)cc(=O)[nH]2)n1 | – | 20 µM (active)
COc1ccccc1/C=C/C=N/NC(=O)CN1CCN(Cc2ccccc2)CC1 | -5.42% (inactive) | –
C=CC(=O)Nc1ccc(Nc2ccnc(Nc3ccc(N4CCN(C)CC4)cc3)n2)cc1 | – | 31.6 µM (active)
CCc1ccc(S(=O)(=O)Nc2ccc(C)c(NS(C)(=O)=O)c2)cc1 | 8.31% (inactive) | –
Cc1ccc(-c2ccc(CCC(=O)O)n2-c2ccc(C(N)=O)cc2)cc1 | -22.9% (inactive) | –

Structure (SMILES) | activity change, negative = inhibition | Potency
Cc1nn(CC(=O)O)c(=O)c2cc3cc(F)ccc3n12 | -6.18% (inactive) | –
Cc1ccc(-n2c(=O)c3cccnc3n2CC(=O)NCc2ccc(F)cc2)cc1C | 3.75% (inactive) | –
CC(NS(=O)(=O)c1ccc(OCC(=O)N2CCCC2)cc1)c1ccccc1 (stereo unspecified) | -20% (inactive) | –
COc1cccc(NC(=O)CN(C)C(=O)/C=C/c2cn(-c3ccccc3)nc2-c2cccs2)c1 | -21.9% (inactive) | –
COc1cccc(-n2c(=O)c3c(C)c(C(=O)N(C)C)sc3n(CC(=O)NCCc3ccc(OC)c(OC)c3)c2=O)c1 | – | inactive and 79.4 µM (active)
CC1C(C)N(C(=O)CCl)c2ccccc2N1C(=O)CCl (stereo unspecified) | – | 28.2 µM (active)
Nc1ccc(C(=O)Nc2ccccc2N)cc1 | -8.97% (inactive) | –
COc1cccc(-c2n[nH]c3c2C(c2cccc(O)c2)N(C)C3=O)c1 (stereo unspecified) | -29.2% (inactive) | –
COC(=O)c1ccc(NCc2cc(O)ccc2O)cc1 | – | 5.62 µM (active)
COc1ccc(C(=O)NNC(=O)c2cc(C)[nH]n2)cc1 | -4.35% (inactive) | –
COc1ccccc1CNC(=O)CCCn1c(=O)c2ccccc2n(CC(=O)Nc2ccc(C)cc2Cl)c1=O | -10.2% (inactive) | –
CCCNC(=O)c1ccc2c(c1)ncn2-c1ccc(C)cc1C | -20.8% (inactive) | –
CN(C)CCCn1c(SCc2ccc(Cl)cc2)nnc1-c1ccncc1 | – | 20 µM (active)
CN(Cc1ccccc1)C(=O)c1cn(C)c2ccc(S(=O)(=O)N(C)C3CCCCC3)cc2c1=O | 1.67% (inactive) | –
COc1ccc(C)cc1Nc1n[n+](-c2ccccc2)c(-c2cccc(Cl)c2Cl)s1 | -25.9% (inactive) | –
Cc1ccc(NC(=O)c2cn3c4c(ccc(Cl)c4c2=O)OC(C)C3)cc1C (stereo unspecified) | -5.28% (inactive) | –
CCCCn1cc(S(=O)(=O)c2ccc(OCC)cc2)c(=O)c2cc(OC)c(OC)cc21 | -12.3% (inactive) | –
CCN(CC)S(=O)(=O)c1ccc(NC(=O)c2cccnc2Cl)c(NC(=O)c2cccnc2Cl)c1 | – | 31.6 µM (active)
COc1cc(OC)cc(-c2nc3nc(C)c(CCC(=O)Nc4ccc(C)cc4)c(C)n3n2)c1 | -21.2% (inactive) | –
COc1ccc(CCNc2nc(-c3ccc(F)cc3)cc(C(F)(F)F)n2)cc1OC | 6.14% (inactive) | –
CCCCN1C(=O)/C(=C/C=C2/C=Cc3ccccc3N2CC)SC1=S | -28.7% (inactive) | –

Structure (SMILES) | activity change, negative = inhibition | Potency
O=C(N/N=C\c1cccc(Br)c1)c1ccccc1-n1cccc1 | -14.5% (inactive) | –
CC(=O)Oc1ccc(OC(C)=O)c2c1C1C=CC2CC1 | – | 22.4 µM (active)
CCOC(=O)c1cc2c(=O)n3ccccc3nc2n(CC2CCCO2)c1=NC(=O)c1ccccc1Br (stereo unspecified) | 5.12% (inactive) | –
CCOCCCNCc1ccc(OCc2ccc(F)cc2)c(OC)c1 | 3.44% (inactive) | –
CCN(C(=O)CSc1ncn[nH]1)c1cccc2ccccc12 | – | 3.16 µM (active)
C/C(=N\NC(=O)Cc1ccc(Cl)cc1)c1ccccn1 | – | 56.2 µM (active)
CCOC(=O)C1CCN(C(=O)CSc2c3c(nc4ccc(Cl)cc24)CCCC3)CC1 | -6.67% (inactive) | –
COc1ccc(N2CCN(C(=O)c3cccs3)CC2)cc1 | -25.6% (inactive) | –
CCCCSc1ncnc2c1sc1nc(N3CCOCC3)c3c(c12)CCCC3 | -5.84% (inactive) | –
COc1cc(OC)c(NC(=O)Cc2ccc(-n3c(C)nc4cccnc43)cc2)cc1Cl | -23.1% (inactive) | –
COc1ccc(N2CCN(Cc3nnc(-c4ccccc4)o3)CC2)cc1 | -22.4% (inactive) | –
Cc1ccc(C(=O)Nc2ccc(C)c(S(=O)(=O)N(C)C)c2)s1 | -9.67% (inactive) | –
CC(/C=N/NC(=O)c1cc(-c2ccc3ccccc3c2)n[nH]1)=C\c1ccco1 | -32.6% (inactive) | –
CCC(Sc1nnc(-c2ccc(OC)cc2)c(-c2ccc(OC)cc2)n1)C(=O)NC1CCCCC1 (stereo unspecified) | -3.98% (inactive) | –
COc1ccc(C2/C(=C(/O)c3ccccc3)C(=O)C(=O)N2C)c(OC)c1 (stereo unspecified) | -13% (inactive) | –
CCOC(=O)c1cc(-c2ccc(OC)c(S(=O)(=O)Nc3ccc(OC)cc3OC)c2)on1 | -13% (inactive) | –
CC(C)CC(=O)N1CCC(O)(CS(=O)(=O)Cc2ccccc2)CC1 | -11.5% (inactive) | –
CCC(C)(C)NC(=O)C(c1ccc(OC)cc1)N(C(=O)CCC(=O)Nc1cc(C)on1)c1ccc(OC)cc1OC (stereo unspecified) | -17.6% (inactive) | –
CCOc1ccccc1CNCc1c(C(=O)O)c(C)n(Cc2ccc(C)cc2)c1C | -13.4% (inactive) | –
